Values joined by “and” are separate entries in the source; they are usually repeats but may differ in a detail not shown here. Equal entries are not always repeated. Active and inactive are the calls of the source. Unless noted, how the calls were made is not given here.
Assays:
[1] = test system: Wnt5a (protein binding on small-molecule microarray); test: small molecules binding Wnt5a protein – biophysical, small-molecule microarray, 635/667 nm fluorescence, primary screen (AID 1142); conditions: 635 nm fluorescence, higher = more signal;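 further: fluorescence read at 667 nm with signal to noise per printed feature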
[2] = ATP-based viability of Huh7 replicon cells – cell-based, CellTiter-Glo luminescence, basal, 48 h, cytotoxicity control for HCV replication inhibitor project, primary screen (AID 1143); conditions: higher = more signal, called active from +8 up or from −8 down;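 further: Huh7 hepatoma cells carrying a hepatitis C replication reporter with no stimulus; test concentration not given here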
[3] = Pseudomonas biofilm growth suppression – PAO1 strain, BacTiter-Glo luminescence, LB-PBS, primary screen (AID 1144); conditions: P. aeruginosa PAO1 biofilm, 12 h, higher = more signal
[4] = basal CRE-LacZ reporter activity in PC12 – cell-based, unstimulated, primary screen (AID 1145); conditions: no forskolin, luminescence, 4.5 h, higher = more signal, called active from +8 up or from −8 down
[5] = forskolin-driven CRE-LacZ activity in PC12 – cell-based, CRE-LacZ reporter, forskolin-stimulated, primary screen (AID 1146); conditions: luminescence, 4.5 h, higher = more signal, called active from +8 up or from −8 down;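 further: PC12 cells with 6xCRE LacZ reporter stimulated by forskolin 10 µM; beta-galactosidase reporter signal reflecting CREB driven transcription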
[6] = target: Streptavidin (Streptomyces avidinii) (UniProt P22629); test: compounds binding control protein streptavidin – biophysical, small-molecule microarray, 635/667 nm fluorescence, artefact control for SMM compound annotation, primary screen (AID 1147); conditions: higher = more signal;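 further: signal reflects streptavidin binding to arrayed compounds as a control protein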
[7] = probe aInhba binding on compound microarray – biochemical, small-molecule microarray, 635/667 nm fluorescence, primary screen (AID 1148); conditions: higher = more signal;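 further: score merges 667nm spot fluorescence with signal-to-noise for antibody binding to printed compounds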
Torsin-1A (Homo sapiens) [8] = target: Torsin-1A (Homo sapiens) (UniProt O14656); test: TOR1A wild-type binding on microarray – cell lysate, small-molecule microarray, lysate, 635/667 nm, primary screen (AID 1149); conditions: COS7 hTOR1A-WT lysate, 635 nm fluorescence, higher = more signal
Torsin-1A (Homo sapiens) [9] = target: Torsin-1A (Homo sapiens) (UniProt O14656); test: torsin A mutant lysate binding on microarrays – cell lysate, small-molecule microarray, COS7 lysate, 635/667 nm fluorescence, primary screen (AID 1150); conditions: COS7 hTOR1A mutant lysate, 635 nm fluorescence, higher = more signal;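 further: score pools 667 nm emission and signal to noise measuring lysate protein binding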
[10] = test system: Sonic hedgehog protein (Shh); test: Sonic hedgehog microarray binding compounds – biochemical, small-molecule microarray, 635/667 nm fluorescence, primary screen (AID 1151); conditions: 635 nm fluorescence, higher = more signal;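 further: Shh protein binding to compounds spotted on small-molecule microarray slides; score combines spot fluorescence intensity with signal-to-noise across triplicate slides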

Torsin-1A (Homo sapiens), sequence (O14656 whole entry, looked up): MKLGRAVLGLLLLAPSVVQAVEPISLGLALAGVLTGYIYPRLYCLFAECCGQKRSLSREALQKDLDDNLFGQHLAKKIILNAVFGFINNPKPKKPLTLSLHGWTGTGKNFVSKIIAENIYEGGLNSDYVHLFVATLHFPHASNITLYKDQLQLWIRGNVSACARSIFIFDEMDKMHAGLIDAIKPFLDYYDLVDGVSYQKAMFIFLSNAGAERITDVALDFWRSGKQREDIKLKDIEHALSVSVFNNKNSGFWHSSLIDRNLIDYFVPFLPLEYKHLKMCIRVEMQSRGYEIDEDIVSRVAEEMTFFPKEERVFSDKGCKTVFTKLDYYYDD
Streptavidin (Streptomyces avidinii), sequence (P22629 whole entry, looked up): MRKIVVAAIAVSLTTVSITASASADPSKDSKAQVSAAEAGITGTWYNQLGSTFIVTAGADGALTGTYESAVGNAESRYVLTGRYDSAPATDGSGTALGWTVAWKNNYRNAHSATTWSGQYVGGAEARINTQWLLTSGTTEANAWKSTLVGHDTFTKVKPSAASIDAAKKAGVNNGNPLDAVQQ

SMILES	composite z-score [1]	z-score [2]	z-score [3]	z-score [4]	z-score [5]	composite z-score [6]	composite z-score [7]	composite z-score (Torsin-1A (Homo sapiens) [8])	composite z-score (Torsin-1A (Homo sapiens) [9])	composite z-score [10]
CC(C)=NOCc1ccc(-c2cn([C@@H]3COC[C@H]3O)nn2)cc1	0.184	0.164 (inactive)	1.08 (inactive)	1.47 (inactive)	0.607 (inactive)	0.562	-0.128	0.538	0.162	0.169
C=CCN(Cc1ccccc1)C(=O)C1N(CCCCCCO)C(=O)C2C(C(=O)O)C3C=CC21O3 (stereo not given)	-1.02 and -1.77	-0.118 (inactive) and 0.533 (inactive)	-0.12 (inactive) and -1.45 (inactive)	-1.31 (inactive) and -1.44 (inactive)	-0.665 (inactive) and -0.279 (inactive)	-1.02 and -1.77	-0.159 and -0.21	-3.02 and -4.56	-2.45 and 0.914	-1.62 and -1.85
CCOC(=O)c1ccc(NC(=O)O[C@H]2[C@H](OC(=O)Nc3ccccc3)[C@H](OC(=O)Nc3ccccc3)[C@@H](OC)O[C@@H]2CO)cc1	0.679 and 0.445	-4.37 (inactive) and -5.71 (inactive)	0.44 (inactive) and -0.118 (inactive)	-0.0484 (inactive) and 0.596 (inactive)	0.359 (inactive) and -1.63 (inactive)	1.06 and 0.79	0.189 and 0.232	0.147 and 0.386	0.592 and 0.568	1.17 and 1.63
CO[C@H]1COC(=O)CC=C[C@@H](C)COC(=O)[C@@H](OCc2ccccc2)C=C[C@@H]1C	-0.134	-0.356 (inactive)	0.106 (inactive)	0.79 (inactive)	-0.471 (inactive)	0.999	-0.3	2.35	2.28	1.96
CC(C)OC(=O)C=C1C[C@@H](c2ccccc2)O[C@@H](c2ccccc2)O1	0.706 and 0.731	-1.4 (inactive) and -2.03 (inactive)	-0.804 (inactive) and -1.18 (inactive)	0.836 (inactive) and -0.0879 (inactive)	-0.127 (inactive) and 3.16 (inactive)	1.35 and 1.85	0.122 and 0.234	1.55 and 1.19	1.57 and 1.46	1.67 and 0.885
CCN1C(=O)[C@H]2[C@H]3[C@H](O)[C@H](O)CC(=NOC[C@@H](O)COCc4ccco4)[C@@H]3CC[C@H]2C1=O	0.0867 and 0.192	0.343 (inactive) and 0.422 (inactive)	-1.34 (inactive) and -0.00909 (inactive)	-0.746 (inactive) and 1.6 (inactive)	0.463 (inactive) and 0.503 (inactive)	-0.503 and -0.321	-0.324 and -0.15	3.48 and 0.374	3.12 and 0.272	2.1 and 1.78
C=CCN(CCCC)C(=O)C1N(CCCCCCO)C(=O)C2C(C(=O)O)C3C=CC21O3 (stereo not given)	-0.718 and -0.319	0.427 (inactive) and 0.424 (inactive)	0.759 (inactive) and 2.36 (inactive)	0.0645 (inactive) and -0.769 (inactive)	0.149 (inactive) and 0.147 (inactive)	-1.46 and -1.12	-0.35 and -0.312	1.31 and -1.36	-2.04 and -2.49	-1.18 and -1.43
Cc1cc2c(nc1C)CCCN2CC(O)CN1CCCc2nc(-c3ccc(Br)cc3)ccc21 (stereo not given)	0.573 and 1.08	-0.721 (inactive) and -1.07 (inactive)	-0.0664 (inactive) and 0.806 (inactive)	0.0167 (inactive) and 0.382 (inactive)	-0.362 (inactive) and -0.274 (inactive)	1.4 and 1.8	0.496 and 0.639	0.501 and 0.62	0.797 and 0.251	1.13 and 1.11
C=C(C)C(=O)OC[C@@H]1CN2[C@@H](CC[C@@H](C)[C@@H]2c2ccc(Br)cc2)C(=O)O1	-0.0892	-0.0082 (inactive)	-1.58 (inactive)	1.54 (inactive)	0.11 (inactive)	-0.222	-0.0895	0.457	0.231	0.605
COc1ccc(COC(=O)NN=C2C[C@@H](O)[C@@H](O)[C@@H]3[C@@H]4C(=O)N(C(C)(C)C)C(=O)[C@@H]4CC[C@H]23)cc1	-0.0647	-1.47 (inactive)	0.439 (inactive)	0.876 (inactive)	0.479 (inactive)	-0.199	-0.151	0.656	-0.178	0.352
C=CCN(C(=O)C(c1cccs1)N(CCOCCO)C(=O)/C=C\C(=O)O)C(C)(C)C (stereo not given)	-0.775 and -0.776	-0.199 (inactive) and -0.0585 (inactive)	-1.2 (inactive) and -0.384 (inactive)	1.42 (inactive) and 0.191 (inactive)	0.005 (inactive) and -0.599 (inactive)	-1.89 and -1.22	-0.251 and -0.176	-1.26 and -0.984	-1.79 and -2.02	-1.27 and -0.703
COCn1c2ccccc2c2nnc(C(C)=O)nc21	-0.122 and 0.0561	-2.71 (inactive) and -2.58 (inactive)	-0.843 (inactive) and -0.869 (inactive)	0.11 (inactive) and -0.0732 (inactive)	0.353 (inactive) and 0.754 (inactive)	-0.121 and -0.232	-0.274 and 0.0111	0.331 and 0.417	-0.302 and 0.13	0.479 and 0.343
Cc1ccc(S(=O)(=O)OC[C@@H]2CN3[C@@H](CC[C@@H](C)[C@@H]3c3ccc(Br)cc3)C(=O)O2)cc1	0.225 and 0.0286	0.0308 (inactive) and -0.565 (inactive)	0.152 (inactive) and -0.0678 (inactive)	0.471 (inactive) and 1.22 (inactive)	0.599 (inactive) and -0.853 (inactive)	0.197 and 0.0059	-0.0736 and 0.0173	0.478 and 0.543	0.244 and 0.594	0.566 and 0.616
C=CCN(CCCCC)C(=O)C(c1cccs1)N(CCOCCO)C(=O)/C=C\C(=O)O (stereo not given)	-0.845 and -0.857	-0.103 (inactive) and -0.0586 (inactive)	-1 (inactive) and -1.11 (inactive)	-0.0778 (inactive) and -0.35 (inactive)	0.941 (inactive) and -0.947 (inactive)	-0.986 and -1.14	-0.312 and -0.204	-2.06 and -2.03	-1.74 and -2.07	-0.556 and -0.586
CCOC(=O)NN=C1C[C@@H](O)[C@@H](O)[C@@H]2[C@@H]3C(=O)N(Cc4ccccc4)C(=O)[C@@H]3CC[C@@H]12	-0.0099	0.162 (inactive)	-0.0519 (inactive)	0.52 (inactive)	0.0513 (inactive)	-0.199	-0.178	0.832	0.304	0.773
C=CCN(CCCC)C(=O)C(c1cccs1)N(C(=O)/C=C\C(=O)O)c1ccc(CCO)cc1 (stereo not given)	-0.118 and -0.341	0.197 (inactive) and 0.617 (inactive)	-0.568 (inactive) and 0.123 (inactive)	-0.0818 (inactive) and 0.195 (inactive)	-0.21 (inactive) and -0.185 (inactive)	-0.874 and -1.49	-0.195 and -0.331	-1.2 and -3.21	-2.35 and -1.52	-0.463 and -1.18
CC(C)CON=C1C[C@@H](O)[C@@H](O)[C@@H]2[C@@H]3C(=O)N(c4cccc(Oc5ccccc5)c4)C(=O)[C@@H]3CC[C@H]12	0.738	-0.158 (inactive)	0.198 (inactive)	-0.292 (inactive)	0.235 (inactive)	0.804	-0.102	-0.243	0.22	0.697
COc1ccc(O[C@H]2C=C[C@@H](c3ccccc3)O[C@@H]2COC(=O)CCC(C)=NO[C@H](C)c2cn([C@H](CO)Cc3ccccc3)nn2)cc1	0.205 and -0.274	-1.93 (inactive) and -1.7 (inactive)	0.916 (inactive) and 1.05 (inactive)	2.66 (inactive) and 1.53 (inactive)	1.83 (inactive) and 0.775 (inactive)	0.379 and 2.03	0.344 and 0.104	0.362 and 0.702	0.127 and 0.463	0.372 and 1.69
COC(=O)C1=C(C)N(Cc2ccccc2)C2=C(C(=O)c3ccccc3)[C@H](c3ccccc3)[C@@](O)(C(=O)OC)C(=O)N2[C@@H]1c1ccccc1	0.0925 and 0.179	-2.35 (inactive) and 0.428 (inactive)	-1.1 (inactive) and -0.472 (inactive)	3.09 (inactive) and -0.989 (inactive)	0.415 (inactive) and -1.18 (inactive)	0.077 and -0.118	0.0173 and -0.224	0.0486 and 0.0903	0.483 and -0.0314	0.557 and 0.757
C=CCN(CCCC)C(=O)C1N(c2c(Cl)cccc2CO)C(=O)C2C(C(=O)O)C3C=CC21O3 (stereo not given)	-0.77 and -0.986	-0.0286 (inactive) and -0.784 (inactive)	0.0942 (inactive) and -2.19 (inactive)	-0.887 (inactive) and -1.3 (inactive)	-0.718 (inactive) and -0.285 (inactive)	-1.03 and -2	-0.231 and 0.72	-1.67 and 1.69	-0.696 and 0.827	-0.979 and -1.17
C=CCN(C(=O)C(c1cccs1)N(C(=O)/C=C\C(=O)O)c1ccc(CCO)cc1)C(C)(C)C (stereo not given)	-0.156 and -1.27	-0.243 (inactive) and 0.38 (inactive)	-0.638 (inactive) and 0.984 (inactive)	-0.0859 (inactive) and 0.597 (inactive)	0.332 (inactive) and -0.439 (inactive)	-0.298 and -0.966	-0.154 and -0.227	-0.603 and -2.33	1.56 and -2.14	-0.754 and -1.36
C=CCN(CCCCC)C(=O)C1N(CCCCCCO)C(=O)C2C(C(=O)O)C3C=CC21O3 (stereo not given)	-0.332 and -1.43	0.289 (inactive) and 0.729 (inactive)	1.69 (inactive) and 2.31 (inactive)	0.333 (inactive) and -0.497 (inactive)	-0.587 (inactive) and -0.0866 (inactive)	-1.69 and -1.59	-0.173 and -0.233	-2.55 and -3.31	-1.53 and 0.765	-0.661 and -1.21
CCC[C@@H]1C[C@@]1(CCC)[C@@H](NC(=O)c1ccc(-c2ccccc2)cc1)c1cccc(Cl)c1	0.585 and -0.0434	-2.34 (inactive) and -1.18 (inactive)	-0.439 (inactive) and -0.623 (inactive)	0.394 (inactive) and -0.568 (inactive)	0.0069 (inactive) and -0.151 (inactive)	-0.475 and 0.378	1.13 and -0.0011	0.286 and -0.411	0.322 and 0.104	-0.032 and -0.684

Reference: PubChem BioAssay
